Experimental data published in publication PMC4336329 (PLoS ONE, 2015).
The campaign covered roughly 310,000 compounds. About 14,000 (4.5%) showed an effect of 50% or more. Effects have a minus sign here. The entries come from a sample that favours strong results as a whole.

target: human ether-à-go-go-related gene (hERG) potassium channel (human, UniProt Q12809); experiment: primary screen, population patch clamp on CHO cells stably expressing hERG; higher = less effect of the substance
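Further: peak tail current of the secondary pulse compared with the same well before compound.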

Sequence of human ether-à-go-go-related gene (hERG) potassium channel (Q12809 whole entry, looked up): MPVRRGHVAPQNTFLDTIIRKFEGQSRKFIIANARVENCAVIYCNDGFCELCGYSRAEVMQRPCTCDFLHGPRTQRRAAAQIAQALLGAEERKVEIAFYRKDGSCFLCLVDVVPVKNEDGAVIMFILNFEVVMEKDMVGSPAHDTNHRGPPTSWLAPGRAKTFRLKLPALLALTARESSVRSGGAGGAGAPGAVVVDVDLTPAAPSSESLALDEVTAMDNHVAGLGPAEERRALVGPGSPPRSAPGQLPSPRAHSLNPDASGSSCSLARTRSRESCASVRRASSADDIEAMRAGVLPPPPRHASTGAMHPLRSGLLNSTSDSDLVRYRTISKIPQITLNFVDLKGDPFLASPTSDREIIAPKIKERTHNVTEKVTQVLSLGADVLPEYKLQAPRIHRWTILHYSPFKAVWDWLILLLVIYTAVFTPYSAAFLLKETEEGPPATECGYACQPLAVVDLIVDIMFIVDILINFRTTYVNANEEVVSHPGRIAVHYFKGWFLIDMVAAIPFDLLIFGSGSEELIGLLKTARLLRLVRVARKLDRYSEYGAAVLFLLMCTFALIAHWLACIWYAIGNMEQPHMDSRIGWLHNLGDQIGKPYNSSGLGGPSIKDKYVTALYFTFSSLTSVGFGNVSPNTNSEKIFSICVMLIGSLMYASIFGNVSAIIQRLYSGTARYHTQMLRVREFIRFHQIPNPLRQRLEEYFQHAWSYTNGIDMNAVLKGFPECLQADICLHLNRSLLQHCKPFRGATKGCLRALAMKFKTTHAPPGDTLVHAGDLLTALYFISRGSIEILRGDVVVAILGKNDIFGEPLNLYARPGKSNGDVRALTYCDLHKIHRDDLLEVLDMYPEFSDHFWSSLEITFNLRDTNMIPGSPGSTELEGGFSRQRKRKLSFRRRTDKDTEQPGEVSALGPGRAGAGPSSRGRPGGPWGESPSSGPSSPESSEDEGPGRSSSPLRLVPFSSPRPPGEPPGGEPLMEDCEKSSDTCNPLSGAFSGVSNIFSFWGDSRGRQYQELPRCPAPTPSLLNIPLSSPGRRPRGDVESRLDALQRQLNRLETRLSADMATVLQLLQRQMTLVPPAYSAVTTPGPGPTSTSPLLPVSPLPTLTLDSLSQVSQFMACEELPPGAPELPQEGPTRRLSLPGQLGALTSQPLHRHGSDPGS

SMILES | hERG current change (%, negative = inhibition) at 10uM
O=C(Cc1ccc(Br)cc1)N1CCN(C(=O)c2ccccc2)CC1 | -30.1%
O=C(Nc1ccc2nc(-c3ccc4nc[nH]c4c3)[nH]c2c1)c1cccs1 | 17.1%
CCC(C)(C(=O)NC1CCCCC1)N(CC1CCCO1)C(=O)CNC(=O)c1ccccc1 (centres unmarked) | 6.13%
COC(=O)CCC(=O)NNC(=O)c1cccc(Cl)c1 | 16.4%
COc1ccc(N2C(=O)CC(NNC(=O)c3cc(C)oc3C)C2=O)cc1 (centres unmarked) | 23.6%
CCOC(=O)c1c(S(=O)(=O)NCCc2ccc(OC)c(OC)c2)c(C)n(C)c1C | 4.97%
O=C1OCC/C1=C\c1ccc(O)cc1 | 12.3%
CCn1c(SCCC(=O)O)nnc1-c1cccnc1 | 4.65%
COc1cc2c(cc1OC)C(c1ccccc1)N(C(=O)c1ccccc1)CC2 (centres unmarked) | -13.1%
COc1ccc(C(=O)N2CCN(c3nc4cc(C)ccc4cc3C#N)CC2)c(OC)c1 | -22.8%
COc1ccc(Cl)cc1S(=O)(=O)N(C)CC(=O)NCc1ccccn1 | 17.8%
CC1=C(C)CC(C(=O)Nc2cccc(Cl)c2)C(C(=O)O)C1 (centres unmarked) | 9.8%
Cc1ccc(CN2CCN(Cc3cn[nH]c3C3CCCCC3)CC2CCO)cc1 (centres unmarked) | -62.9%
O=C(NCC1CCCO1)c1ccc(COc2ccc(Cl)cc2)cc1 (centres unmarked) | -11.9%
COC(=O)C1=NN(c2ccc(OC)cc2)C2C(=O)N(c3ccccc3OC)C(=O)C12 (centres unmarked) | 10.7%
CCCNC(=O)c1ccc(CN2CCOCC2)cc1 | 8.4%
Cc1cccc(NC(=O)CS(=O)(=O)Cc2ccccc2)n1 | 2.58%
Cc1cccc(NC(=O)C2CCC(CNC(=O)[C@@H]3Cc4ccccc4CN3)CC2)c1 (some centres unmarked) | -2.36%
Cc1cc(Cl)ccc1OCC(=O)NCCCn1ccnc1 | -29.8%
C=C1c2cc(CC)ccc2NC(=O)N1c1ccc(C)cc1 | 8.71%
CCOc1cc(C2Nc3ccccc3C(=O)N2c2ccccc2OC)ccc1O (centres unmarked) | 1.46%
O=C(COc1ccc(F)cc1Cl)Nc1cc(S(=O)(=O)N2CCOCC2)ccc1N1CCCCC1 | 4.24%

SMILES | hERG current change (%, negative = inhibition) at 10uM
O=C(NCc1ccc(F)cc1)c1cc(S(=O)(=O)N2CCOCC2)ccc1F | -20.6%
CN(C)C(=O)c1nc2ccc(Cl)cn2c1CN1CCCC(OCc2cccnc2)C1 (centres unmarked) | -57.9%
Cc1cnc(NC(=O)CSc2c(Cl)cccc2Cl)s1 | -6.06%
CCOC(=O)C1(CCOc2ccccc2)CCN(Cc2cnc(C)[nH]2)CC1 | -48.3%
C=CCn1c(SCC(=O)NC(=O)NC2CCCC2)nnc1C1CCCCC1 | 3.7%
CCOc1ccc(S(=O)(=O)N2CCN(C(=O)c3ccc(-n4cncn4)c([N+](=O)[O-])c3)CC2)cc1 | -71.5%
COc1cccc(NC(=O)N2CCC(C(N)=O)(N3CCCCC3)CC2)c1 | 6.17%
CCOC(=O)[C@@H]1[C@H]2COc3cc(OC)ccc3[C@@H]2N2C(=O)N(c3ccc(C(F)(F)F)cc3)C(=O)[C@]12C | 15.1%
CCCCc1nc2ccccc2c(NC(=O)CN(CC)CC)c1CCC.O=C(O)C(=O)O | -26.8%
Cc1cccc(-c2oc3ccc(-c4ccc5c(c4)OCO5)cc3c2C(=O)OCc2ccc(O)cc2)c1 | 6.27%
COc1cccc(OC)c1OCC(O)CN1CCN(c2ccccc2F)CC1.Cl (centres unmarked) | -12.2%
CCOC(=O)c1sc(/S(C)=N\S(=O)(=O)c2cccc(Cl)c2)c2c1CCC=C2 (centres unmarked) | -51.9%
Cc1ccc2c(c1)C1CN(C)CCC1N2C(=O)Cn1nnc(-c2ccccc2F)n1 (centres unmarked) | -60.1%
C/C(Cn1cnc([N+](=O)[O-])n1)=N/NC(=O)COc1c(Cl)cc(Cl)cc1Cl | -31.4%
CC(=O)c1cccc(NC(=S)N2CCCC2)c1 | 9.57%
CCOc1nc(NCCN2CCOCC2)nc(Nc2ccc(C)cc2)n1 | -65.3%
Cl.N=c1sccn1CC(=O)Nc1cc(Cl)ccc1Oc1ccccc1 | -75.2%
CC1=C(C(=O)OC(C)C)C(c2ccc(Br)s2)NC(=O)N1 (centres unmarked) | -48%
CC1CCCN(C(=O)c2ccccc2OC2CCN(S(C)(=O)=O)CC2)C1 (centres unmarked) | 11.1%
Cc1ccc(CSCc2ccc(C(=O)NCCCN3CCOCC3)o2)cc1 | -51.8%
Cc1ccc(-c2nc(CS(=O)CC(=O)N3CCN(c4ccc(F)cc4)CC3)c(C)o2)cc1 (centres unmarked) | -42%
CCCCOCCCn1c(-c2ccco2)nc2nc3ccccc3nc21 | -55.9%
